Experimental data reported in ChEMBL document CHEMBL1961873, “Compounds: GSK PKIS; Assays: Nanosyn kinase panel” (2012).

Tests used:
[1] = target: Sphingosine kinase 1 (Homo sapiens) (UniProt Q9NYA1); details: at 1 µM;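 further: mean SPHK1 inhibition value reported from the GSK PKIS kinase panel screen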
[2] = target: T1, Sphingosine kinase 2 (Homo sapiens) (UniProt Q9NRA0); details: at 0.1 µM
T1 sequence (whole entry): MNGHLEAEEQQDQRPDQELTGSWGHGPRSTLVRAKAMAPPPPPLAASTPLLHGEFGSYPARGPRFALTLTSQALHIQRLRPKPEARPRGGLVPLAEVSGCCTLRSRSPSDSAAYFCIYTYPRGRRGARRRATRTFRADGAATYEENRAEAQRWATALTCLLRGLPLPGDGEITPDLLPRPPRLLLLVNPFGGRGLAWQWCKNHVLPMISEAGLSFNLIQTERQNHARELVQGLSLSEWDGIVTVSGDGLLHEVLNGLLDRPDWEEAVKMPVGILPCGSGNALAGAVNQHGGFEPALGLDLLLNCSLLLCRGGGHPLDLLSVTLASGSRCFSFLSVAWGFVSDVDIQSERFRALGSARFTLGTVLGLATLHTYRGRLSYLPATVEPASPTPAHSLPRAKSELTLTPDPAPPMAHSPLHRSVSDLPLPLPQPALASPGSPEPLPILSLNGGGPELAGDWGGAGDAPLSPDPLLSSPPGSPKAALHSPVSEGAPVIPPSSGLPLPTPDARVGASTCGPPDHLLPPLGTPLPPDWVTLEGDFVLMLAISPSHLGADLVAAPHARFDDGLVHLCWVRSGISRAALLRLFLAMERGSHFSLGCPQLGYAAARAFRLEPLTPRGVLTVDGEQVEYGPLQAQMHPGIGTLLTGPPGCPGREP

[3] = target: T1, Sphingosine kinase 2 (Homo sapiens); details: at 1 µM
[4] = target: Casein kinase II subunit alpha (Homo sapiens) (UniProt P68400); details: at 0.1 µM
Sequence of Casein kinase II subunit alpha (Homo sapiens) (P68400 whole entry, looked up): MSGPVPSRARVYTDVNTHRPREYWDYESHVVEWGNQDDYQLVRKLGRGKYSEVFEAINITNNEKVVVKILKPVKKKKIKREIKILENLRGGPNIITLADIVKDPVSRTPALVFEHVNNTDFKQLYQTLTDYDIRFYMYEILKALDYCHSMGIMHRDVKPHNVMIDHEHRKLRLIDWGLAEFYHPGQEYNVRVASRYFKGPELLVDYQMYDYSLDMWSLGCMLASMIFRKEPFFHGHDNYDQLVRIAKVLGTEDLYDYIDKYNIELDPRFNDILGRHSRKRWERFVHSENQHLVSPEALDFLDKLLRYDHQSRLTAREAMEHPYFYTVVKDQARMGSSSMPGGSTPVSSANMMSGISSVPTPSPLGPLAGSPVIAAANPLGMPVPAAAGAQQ

[5] = target: Casein kinase II subunit alpha (Homo sapiens) (UniProt P68400); details: at 1 µM
[6] = target: T2, Inhibitor of nuclear factor kappa-B kinase subunit alpha (Homo sapiens) (UniProt O15111); details: at 0.1 µM
T2 sequence (whole entry): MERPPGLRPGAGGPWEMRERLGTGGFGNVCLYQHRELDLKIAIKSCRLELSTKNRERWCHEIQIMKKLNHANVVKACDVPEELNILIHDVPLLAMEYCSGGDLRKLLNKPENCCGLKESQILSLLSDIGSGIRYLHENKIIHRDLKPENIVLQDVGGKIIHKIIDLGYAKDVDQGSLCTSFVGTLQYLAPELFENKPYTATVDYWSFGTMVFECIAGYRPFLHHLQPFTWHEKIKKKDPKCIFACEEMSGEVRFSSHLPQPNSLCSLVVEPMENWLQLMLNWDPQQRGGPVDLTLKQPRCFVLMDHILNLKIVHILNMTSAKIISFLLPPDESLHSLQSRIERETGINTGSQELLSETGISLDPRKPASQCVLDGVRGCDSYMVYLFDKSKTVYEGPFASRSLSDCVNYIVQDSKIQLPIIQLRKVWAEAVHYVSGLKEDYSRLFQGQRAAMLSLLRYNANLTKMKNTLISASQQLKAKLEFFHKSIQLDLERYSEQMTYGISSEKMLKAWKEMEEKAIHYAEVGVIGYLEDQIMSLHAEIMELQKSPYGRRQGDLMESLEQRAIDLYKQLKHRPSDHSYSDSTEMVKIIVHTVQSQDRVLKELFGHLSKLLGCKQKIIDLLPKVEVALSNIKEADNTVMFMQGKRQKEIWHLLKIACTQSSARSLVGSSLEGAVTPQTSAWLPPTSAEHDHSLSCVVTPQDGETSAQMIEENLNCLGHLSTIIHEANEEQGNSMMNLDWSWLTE

[7] = target: T2, Inhibitor of nuclear factor kappa-B kinase subunit alpha (Homo sapiens); details: at 1 µM
[8] = target: T3, Inhibitor of nuclear factor kappa-B kinase subunit beta (Homo sapiens) (UniProt O14920); details: at 0.1 µM
T3 sequence (whole entry): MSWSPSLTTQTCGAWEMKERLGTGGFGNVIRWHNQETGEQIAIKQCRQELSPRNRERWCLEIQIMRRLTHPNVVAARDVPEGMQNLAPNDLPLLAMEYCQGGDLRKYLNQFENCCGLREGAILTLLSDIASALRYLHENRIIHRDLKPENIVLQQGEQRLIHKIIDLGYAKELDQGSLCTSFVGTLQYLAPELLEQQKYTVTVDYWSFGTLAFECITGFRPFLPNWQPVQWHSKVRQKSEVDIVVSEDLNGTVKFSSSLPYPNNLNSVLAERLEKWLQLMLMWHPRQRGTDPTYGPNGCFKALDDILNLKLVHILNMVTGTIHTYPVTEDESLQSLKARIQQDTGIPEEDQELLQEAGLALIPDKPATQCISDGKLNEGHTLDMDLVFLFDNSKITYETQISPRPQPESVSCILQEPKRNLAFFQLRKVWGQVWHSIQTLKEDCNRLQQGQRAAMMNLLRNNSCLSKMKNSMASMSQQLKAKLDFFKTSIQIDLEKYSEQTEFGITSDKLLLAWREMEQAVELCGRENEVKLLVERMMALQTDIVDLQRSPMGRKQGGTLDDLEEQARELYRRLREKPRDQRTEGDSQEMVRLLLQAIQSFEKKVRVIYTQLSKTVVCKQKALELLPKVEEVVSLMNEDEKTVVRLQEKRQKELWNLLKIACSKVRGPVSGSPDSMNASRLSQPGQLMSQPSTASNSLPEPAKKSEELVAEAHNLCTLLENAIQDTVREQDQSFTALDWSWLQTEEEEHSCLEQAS

[9] = target: T3, Inhibitor of nuclear factor kappa-B kinase subunit beta (Homo sapiens); details: at 1 µM
[10] = target: T4, Inhibitor of nuclear factor kappa-B kinase subunit epsilon (Homo sapiens) (UniProt Q14164); details: at 0.1 µM
T4 sequence (whole entry): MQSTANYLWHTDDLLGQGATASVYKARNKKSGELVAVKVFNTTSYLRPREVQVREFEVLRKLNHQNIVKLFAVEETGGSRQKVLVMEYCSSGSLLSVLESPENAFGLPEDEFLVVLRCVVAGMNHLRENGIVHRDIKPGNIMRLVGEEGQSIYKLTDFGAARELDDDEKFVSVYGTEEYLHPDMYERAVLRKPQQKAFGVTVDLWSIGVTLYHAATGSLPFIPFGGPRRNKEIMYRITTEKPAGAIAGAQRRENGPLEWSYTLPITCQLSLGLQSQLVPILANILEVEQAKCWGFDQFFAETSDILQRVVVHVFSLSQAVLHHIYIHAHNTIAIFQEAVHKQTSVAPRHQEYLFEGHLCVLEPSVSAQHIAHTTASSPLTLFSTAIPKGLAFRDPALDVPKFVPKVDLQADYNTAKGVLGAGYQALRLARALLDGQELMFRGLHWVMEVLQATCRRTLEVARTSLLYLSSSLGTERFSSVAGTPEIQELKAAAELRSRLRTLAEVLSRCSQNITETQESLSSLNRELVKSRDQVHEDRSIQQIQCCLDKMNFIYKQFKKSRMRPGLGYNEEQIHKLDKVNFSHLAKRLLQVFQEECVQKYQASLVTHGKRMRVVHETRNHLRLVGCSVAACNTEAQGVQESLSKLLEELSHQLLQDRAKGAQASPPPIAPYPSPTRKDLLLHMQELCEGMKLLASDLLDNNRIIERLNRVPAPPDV

[11] = target: T4, Inhibitor of nuclear factor kappa-B kinase subunit epsilon (Homo sapiens); details: at 1 µM
[12] = target: T5, Serine/threonine-protein kinase Nek1 (Homo sapiens) (UniProt Q96PY6); details: at 0.1 µM
T5 sequence (whole entry): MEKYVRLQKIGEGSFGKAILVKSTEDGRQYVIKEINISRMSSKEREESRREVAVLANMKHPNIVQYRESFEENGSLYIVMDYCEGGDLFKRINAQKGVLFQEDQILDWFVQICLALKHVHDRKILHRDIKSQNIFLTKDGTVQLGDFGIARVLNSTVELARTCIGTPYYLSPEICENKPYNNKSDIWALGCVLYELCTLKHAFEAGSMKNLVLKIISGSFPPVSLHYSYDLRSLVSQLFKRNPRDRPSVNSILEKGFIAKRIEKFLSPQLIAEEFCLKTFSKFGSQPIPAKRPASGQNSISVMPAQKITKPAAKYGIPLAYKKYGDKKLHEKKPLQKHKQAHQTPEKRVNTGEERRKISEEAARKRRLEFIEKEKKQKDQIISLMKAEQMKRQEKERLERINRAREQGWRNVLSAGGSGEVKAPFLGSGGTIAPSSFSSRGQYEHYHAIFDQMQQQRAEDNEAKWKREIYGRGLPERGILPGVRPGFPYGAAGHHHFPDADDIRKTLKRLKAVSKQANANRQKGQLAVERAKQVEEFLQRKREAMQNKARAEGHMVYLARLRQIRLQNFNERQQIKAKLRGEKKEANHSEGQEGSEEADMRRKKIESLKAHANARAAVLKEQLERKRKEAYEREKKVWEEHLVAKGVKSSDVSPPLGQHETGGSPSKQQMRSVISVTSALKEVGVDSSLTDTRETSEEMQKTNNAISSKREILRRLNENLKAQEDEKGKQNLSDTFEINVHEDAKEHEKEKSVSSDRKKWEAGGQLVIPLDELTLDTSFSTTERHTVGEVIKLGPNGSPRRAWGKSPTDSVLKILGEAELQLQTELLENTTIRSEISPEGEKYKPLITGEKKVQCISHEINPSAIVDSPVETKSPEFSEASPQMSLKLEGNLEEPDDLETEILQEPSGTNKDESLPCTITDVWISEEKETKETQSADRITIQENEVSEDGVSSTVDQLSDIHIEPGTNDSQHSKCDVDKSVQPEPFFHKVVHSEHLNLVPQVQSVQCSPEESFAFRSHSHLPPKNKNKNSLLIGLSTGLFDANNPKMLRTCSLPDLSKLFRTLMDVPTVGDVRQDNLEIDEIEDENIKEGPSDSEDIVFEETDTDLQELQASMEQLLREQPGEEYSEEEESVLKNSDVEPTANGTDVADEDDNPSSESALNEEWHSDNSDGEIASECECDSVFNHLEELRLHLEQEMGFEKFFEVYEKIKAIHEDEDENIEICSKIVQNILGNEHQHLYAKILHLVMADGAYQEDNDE

[13] = target: T5, Serine/threonine-protein kinase Nek1 (Homo sapiens); details: at 1 µM
[14] = target: T6, Serine/threonine-protein kinase Nek2 (Homo sapiens) (UniProt P51955); details: at 0.1 µM
T6 sequence (whole entry): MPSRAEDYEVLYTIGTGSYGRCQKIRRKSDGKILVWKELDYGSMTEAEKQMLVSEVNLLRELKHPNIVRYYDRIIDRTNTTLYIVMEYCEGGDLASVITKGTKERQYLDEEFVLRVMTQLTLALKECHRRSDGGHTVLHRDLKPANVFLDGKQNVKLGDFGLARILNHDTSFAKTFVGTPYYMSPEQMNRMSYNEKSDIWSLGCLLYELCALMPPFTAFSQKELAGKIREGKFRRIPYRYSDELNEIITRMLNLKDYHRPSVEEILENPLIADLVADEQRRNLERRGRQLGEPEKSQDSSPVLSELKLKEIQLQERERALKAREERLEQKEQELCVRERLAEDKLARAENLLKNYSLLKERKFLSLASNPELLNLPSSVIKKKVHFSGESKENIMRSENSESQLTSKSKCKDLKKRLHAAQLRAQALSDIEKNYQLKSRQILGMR

[15] = target: T6, Serine/threonine-protein kinase Nek2 (Homo sapiens); details: at 1 µM
[16] = target: Serine/threonine-protein kinase Nek6 (Homo sapiens) (UniProt Q9HC98); details: at 0.1 µM
Sequence of Serine/threonine-protein kinase Nek6 (Homo sapiens) (Q9HC98 whole entry): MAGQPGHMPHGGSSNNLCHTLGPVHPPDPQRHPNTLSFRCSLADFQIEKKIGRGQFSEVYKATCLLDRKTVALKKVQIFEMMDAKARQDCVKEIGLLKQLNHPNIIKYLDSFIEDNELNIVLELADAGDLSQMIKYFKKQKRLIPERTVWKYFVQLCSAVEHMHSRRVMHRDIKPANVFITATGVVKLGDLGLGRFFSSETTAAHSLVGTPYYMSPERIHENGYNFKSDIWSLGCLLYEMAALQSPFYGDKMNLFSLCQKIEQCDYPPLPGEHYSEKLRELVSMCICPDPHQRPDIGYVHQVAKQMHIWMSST

[17] = target: Serine/threonine-protein kinase Nek6 (Homo sapiens) (UniProt Q9HC98); details: at 1 µM
[18] = target: Serine/threonine-protein kinase Nek7 (Homo sapiens) (UniProt Q8TDX7); details: at 0.1 µM
Sequence of Serine/threonine-protein kinase Nek7 (Homo sapiens) (Q8TDX7 whole entry, looked up): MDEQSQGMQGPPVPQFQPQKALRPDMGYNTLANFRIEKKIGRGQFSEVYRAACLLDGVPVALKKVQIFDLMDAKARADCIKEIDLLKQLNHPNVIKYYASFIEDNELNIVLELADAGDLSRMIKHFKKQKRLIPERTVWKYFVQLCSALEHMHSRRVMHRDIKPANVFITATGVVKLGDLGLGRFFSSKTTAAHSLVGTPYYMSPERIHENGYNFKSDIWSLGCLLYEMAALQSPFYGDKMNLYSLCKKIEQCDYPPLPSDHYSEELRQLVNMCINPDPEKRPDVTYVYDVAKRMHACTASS

[19] = target: Serine/threonine-protein kinase Nek7 (Homo sapiens) (UniProt Q8TDX7); details: at 1 µM
[20] = target: T7, Serine/threonine-protein kinase Nek9 (Homo sapiens) (UniProt Q8TD19); details: at 0.1 µM;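 further: reported value is the mean percent inhibition of NEK9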
T7 sequence (whole entry): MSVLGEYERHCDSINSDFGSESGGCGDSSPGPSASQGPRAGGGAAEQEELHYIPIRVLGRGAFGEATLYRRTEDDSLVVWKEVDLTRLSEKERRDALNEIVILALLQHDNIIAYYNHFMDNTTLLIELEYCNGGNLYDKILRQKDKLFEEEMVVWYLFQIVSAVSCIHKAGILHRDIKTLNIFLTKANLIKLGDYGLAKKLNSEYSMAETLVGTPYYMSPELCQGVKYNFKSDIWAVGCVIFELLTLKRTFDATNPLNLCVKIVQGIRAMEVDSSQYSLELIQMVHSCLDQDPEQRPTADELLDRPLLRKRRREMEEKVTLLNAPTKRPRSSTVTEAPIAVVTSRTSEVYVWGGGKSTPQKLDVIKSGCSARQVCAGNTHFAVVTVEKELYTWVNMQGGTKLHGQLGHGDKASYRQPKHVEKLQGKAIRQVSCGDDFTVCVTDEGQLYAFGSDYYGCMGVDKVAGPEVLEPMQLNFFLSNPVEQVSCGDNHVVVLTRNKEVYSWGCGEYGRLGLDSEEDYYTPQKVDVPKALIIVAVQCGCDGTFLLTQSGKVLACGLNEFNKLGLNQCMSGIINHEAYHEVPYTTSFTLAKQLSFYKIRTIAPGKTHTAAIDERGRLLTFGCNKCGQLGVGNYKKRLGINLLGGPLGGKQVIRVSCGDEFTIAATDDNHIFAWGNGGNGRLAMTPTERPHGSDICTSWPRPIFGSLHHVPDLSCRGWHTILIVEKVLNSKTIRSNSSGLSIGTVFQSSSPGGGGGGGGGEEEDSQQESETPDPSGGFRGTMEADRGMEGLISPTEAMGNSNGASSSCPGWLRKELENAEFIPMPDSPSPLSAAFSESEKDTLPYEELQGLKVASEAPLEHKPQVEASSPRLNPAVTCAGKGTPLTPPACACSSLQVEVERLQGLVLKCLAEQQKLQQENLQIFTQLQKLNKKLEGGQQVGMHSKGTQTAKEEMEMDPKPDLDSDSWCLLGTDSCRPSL

Sequence of Sphingosine kinase 1 (Homo sapiens) (Q9NYA1 whole entry): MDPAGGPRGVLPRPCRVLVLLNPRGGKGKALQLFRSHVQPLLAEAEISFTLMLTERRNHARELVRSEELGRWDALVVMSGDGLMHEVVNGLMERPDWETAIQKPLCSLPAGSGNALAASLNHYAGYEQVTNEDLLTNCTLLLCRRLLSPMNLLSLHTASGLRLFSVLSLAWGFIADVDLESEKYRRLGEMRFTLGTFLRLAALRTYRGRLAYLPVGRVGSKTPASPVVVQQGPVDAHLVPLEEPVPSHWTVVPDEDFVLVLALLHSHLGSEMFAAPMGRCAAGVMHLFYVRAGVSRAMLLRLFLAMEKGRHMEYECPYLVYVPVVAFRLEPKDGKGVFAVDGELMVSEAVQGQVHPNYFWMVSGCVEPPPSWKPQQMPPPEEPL

NS(=O)(=O)c1cccc(N/C=C2\C(=O)Nc3ccccc32)c1
inhibition [1]: -0.2%
inhibition [2]: 0.81%
inhibition [3]: 0.83%
inhibition [4]: 2.24%
inhibition [5]: 3.93%
inhibition [6]: 4.81%
inhibition [7]: 3.57%
inhibition [8]: 6.37%
inhibition [9]: 4.39%
inhibition [10]: 6.35%
inhibition [11]: 14.5%
inhibition [12]: 2.63%
inhibition [13]: 4.56%
inhibition [14]: 5.64%
inhibition [15]: 4.55%
inhibition [16]: 1.86%
inhibition [17]: 1.95%
inhibition [18]: 6.51%
inhibition [19]: 4.33%
inhibition [20]: 5.97%
